Here are results for one molecule from ChEMBL document CHEMBL2218924, “A broad activity screen in support of a chemogenomic map for kinase signalling research and drug discovery” (Biochem J, 2013).

The structures appear in SMILES notation.

Experiment [1] deals with T1, Ephrin type-B receptor 1 (Homo sapiens) (UniProt P54762).
T1 sequence (whole entry): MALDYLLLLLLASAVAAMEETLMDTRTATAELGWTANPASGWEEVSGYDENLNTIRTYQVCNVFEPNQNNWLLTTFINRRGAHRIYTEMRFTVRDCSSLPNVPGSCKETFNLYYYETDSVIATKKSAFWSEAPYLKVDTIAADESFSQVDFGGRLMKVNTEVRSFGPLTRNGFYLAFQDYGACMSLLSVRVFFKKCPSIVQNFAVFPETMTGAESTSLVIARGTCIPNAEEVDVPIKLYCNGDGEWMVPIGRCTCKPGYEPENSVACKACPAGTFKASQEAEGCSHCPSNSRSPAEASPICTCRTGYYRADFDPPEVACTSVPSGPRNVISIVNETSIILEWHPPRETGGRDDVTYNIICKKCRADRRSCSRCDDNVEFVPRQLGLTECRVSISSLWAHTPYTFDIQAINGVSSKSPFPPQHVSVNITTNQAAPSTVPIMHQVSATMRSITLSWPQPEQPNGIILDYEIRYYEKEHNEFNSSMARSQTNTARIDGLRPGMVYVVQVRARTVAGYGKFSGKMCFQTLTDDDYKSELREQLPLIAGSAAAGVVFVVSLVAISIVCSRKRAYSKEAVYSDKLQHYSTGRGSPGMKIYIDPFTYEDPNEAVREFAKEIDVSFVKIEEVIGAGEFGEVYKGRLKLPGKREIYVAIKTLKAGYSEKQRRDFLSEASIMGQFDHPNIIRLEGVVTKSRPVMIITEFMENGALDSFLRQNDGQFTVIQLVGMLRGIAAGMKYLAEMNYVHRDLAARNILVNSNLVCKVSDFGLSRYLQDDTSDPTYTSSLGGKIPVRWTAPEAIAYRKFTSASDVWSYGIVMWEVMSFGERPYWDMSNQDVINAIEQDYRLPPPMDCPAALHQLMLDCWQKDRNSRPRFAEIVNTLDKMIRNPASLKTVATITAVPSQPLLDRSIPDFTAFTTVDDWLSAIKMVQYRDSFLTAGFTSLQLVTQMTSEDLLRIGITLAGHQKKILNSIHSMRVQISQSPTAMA
Particulars: at 10 µM; call rule not given here.

The target of experiment [2] is T2, Ephrin type-B receptor 2 (Homo sapiens) (UniProt P29323).
T2 sequence (whole entry): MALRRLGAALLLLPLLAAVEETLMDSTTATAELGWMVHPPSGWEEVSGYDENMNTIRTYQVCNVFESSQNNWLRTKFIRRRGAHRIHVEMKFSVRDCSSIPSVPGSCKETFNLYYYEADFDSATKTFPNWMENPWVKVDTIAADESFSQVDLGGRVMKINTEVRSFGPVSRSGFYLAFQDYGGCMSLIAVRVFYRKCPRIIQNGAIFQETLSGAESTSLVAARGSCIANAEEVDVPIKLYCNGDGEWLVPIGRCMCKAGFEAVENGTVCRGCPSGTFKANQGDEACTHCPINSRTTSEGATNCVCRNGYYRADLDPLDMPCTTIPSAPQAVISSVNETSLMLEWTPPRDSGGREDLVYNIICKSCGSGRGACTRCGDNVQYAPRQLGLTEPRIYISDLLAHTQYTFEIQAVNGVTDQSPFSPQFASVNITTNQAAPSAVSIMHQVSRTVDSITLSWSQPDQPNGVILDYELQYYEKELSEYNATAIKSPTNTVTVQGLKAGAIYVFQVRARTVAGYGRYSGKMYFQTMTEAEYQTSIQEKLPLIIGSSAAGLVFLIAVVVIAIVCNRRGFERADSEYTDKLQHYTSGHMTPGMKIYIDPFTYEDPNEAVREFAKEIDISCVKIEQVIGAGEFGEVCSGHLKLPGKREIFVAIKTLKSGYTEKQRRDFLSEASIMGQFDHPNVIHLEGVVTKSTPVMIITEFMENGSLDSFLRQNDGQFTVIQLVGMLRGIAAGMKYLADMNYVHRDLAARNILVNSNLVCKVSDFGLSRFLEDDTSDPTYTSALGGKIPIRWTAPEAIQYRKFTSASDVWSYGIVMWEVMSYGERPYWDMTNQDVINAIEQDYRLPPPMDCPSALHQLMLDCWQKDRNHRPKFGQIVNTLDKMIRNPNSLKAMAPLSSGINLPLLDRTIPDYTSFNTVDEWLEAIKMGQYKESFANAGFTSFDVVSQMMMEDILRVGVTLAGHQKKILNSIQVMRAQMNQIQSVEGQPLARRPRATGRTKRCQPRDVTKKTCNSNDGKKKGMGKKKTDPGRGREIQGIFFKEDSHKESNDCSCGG
Conditions: at 1 µM.

The target in experiment [3] is T2, Ephrin type-B receptor 2 (Homo sapiens). Conditions: at 10 µM.
Experiment [4] has as its target T3, Ephrin type-B receptor 3 (Homo sapiens) (UniProt P54753).
T3 sequence (whole entry): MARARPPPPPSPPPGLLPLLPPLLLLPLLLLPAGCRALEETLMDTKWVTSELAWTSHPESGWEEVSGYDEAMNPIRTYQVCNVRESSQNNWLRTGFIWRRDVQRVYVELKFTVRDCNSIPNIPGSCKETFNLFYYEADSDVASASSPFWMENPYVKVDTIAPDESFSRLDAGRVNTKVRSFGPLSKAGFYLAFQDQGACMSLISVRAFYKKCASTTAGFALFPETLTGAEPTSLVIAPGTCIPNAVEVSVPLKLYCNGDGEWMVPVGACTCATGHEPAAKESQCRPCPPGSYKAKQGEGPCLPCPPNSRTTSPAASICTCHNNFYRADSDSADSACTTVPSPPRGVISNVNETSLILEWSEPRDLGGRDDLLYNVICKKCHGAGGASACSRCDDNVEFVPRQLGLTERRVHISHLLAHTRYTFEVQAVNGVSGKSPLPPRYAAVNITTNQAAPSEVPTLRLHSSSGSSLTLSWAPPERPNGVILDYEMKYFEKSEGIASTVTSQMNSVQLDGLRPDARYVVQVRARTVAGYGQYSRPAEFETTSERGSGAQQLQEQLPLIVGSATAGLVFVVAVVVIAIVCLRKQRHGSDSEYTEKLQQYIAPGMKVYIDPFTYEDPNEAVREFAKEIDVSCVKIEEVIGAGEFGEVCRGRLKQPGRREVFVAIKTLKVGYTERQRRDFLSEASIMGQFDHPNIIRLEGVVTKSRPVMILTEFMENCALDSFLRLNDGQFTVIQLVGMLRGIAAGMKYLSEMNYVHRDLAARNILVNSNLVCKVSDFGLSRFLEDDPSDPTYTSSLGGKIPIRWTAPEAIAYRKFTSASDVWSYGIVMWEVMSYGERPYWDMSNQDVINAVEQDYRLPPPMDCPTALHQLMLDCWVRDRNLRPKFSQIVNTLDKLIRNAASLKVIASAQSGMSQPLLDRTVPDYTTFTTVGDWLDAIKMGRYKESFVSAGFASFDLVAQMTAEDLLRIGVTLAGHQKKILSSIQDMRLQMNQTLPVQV
Conditions: at 1 µM.

The target in experiment [5] is T3, Ephrin type-B receptor 3 (Homo sapiens). Particulars: at 10 µM.
Experiment [6] addresses T4, Ephrin type-B receptor 4 (Homo sapiens) (UniProt P54760).
T4 sequence (whole entry): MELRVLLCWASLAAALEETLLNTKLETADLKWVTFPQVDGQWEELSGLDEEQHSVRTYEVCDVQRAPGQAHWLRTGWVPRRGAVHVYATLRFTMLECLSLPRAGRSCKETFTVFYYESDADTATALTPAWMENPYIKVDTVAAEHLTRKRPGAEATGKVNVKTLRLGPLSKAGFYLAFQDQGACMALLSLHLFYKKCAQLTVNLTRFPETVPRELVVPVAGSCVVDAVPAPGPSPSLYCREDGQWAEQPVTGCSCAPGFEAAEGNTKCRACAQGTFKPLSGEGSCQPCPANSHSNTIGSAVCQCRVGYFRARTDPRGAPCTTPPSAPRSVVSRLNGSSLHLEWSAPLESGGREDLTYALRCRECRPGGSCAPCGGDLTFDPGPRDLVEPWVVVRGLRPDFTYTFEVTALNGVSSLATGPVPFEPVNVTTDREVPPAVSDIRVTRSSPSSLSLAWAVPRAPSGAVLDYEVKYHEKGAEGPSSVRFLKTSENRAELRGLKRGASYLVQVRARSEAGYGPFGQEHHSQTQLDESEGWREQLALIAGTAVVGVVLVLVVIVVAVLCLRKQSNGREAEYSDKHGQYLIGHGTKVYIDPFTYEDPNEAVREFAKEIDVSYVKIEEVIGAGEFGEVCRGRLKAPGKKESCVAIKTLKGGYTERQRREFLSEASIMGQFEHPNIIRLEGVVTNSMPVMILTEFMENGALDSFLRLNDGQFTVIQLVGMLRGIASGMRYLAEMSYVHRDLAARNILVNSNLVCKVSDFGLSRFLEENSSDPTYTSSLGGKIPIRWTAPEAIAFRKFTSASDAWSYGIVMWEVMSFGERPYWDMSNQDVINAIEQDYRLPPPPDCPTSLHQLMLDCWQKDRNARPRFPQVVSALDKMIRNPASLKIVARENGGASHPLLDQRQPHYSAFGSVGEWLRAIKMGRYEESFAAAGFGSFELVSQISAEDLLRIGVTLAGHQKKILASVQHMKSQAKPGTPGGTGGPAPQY
Conditions: at 1 µM.

The target in experiment [7] is T4, Ephrin type-B receptor 4 (Homo sapiens). Particulars: at 10 µM.
The target of experiment [8] is Receptor tyrosine-protein kinase erbB-4 (Homo sapiens) (UniProt Q15303). Particulars: at 1 µM.
Receptor tyrosine-protein kinase erbB-4 (Homo sapiens), sequence (Q15303 whole entry): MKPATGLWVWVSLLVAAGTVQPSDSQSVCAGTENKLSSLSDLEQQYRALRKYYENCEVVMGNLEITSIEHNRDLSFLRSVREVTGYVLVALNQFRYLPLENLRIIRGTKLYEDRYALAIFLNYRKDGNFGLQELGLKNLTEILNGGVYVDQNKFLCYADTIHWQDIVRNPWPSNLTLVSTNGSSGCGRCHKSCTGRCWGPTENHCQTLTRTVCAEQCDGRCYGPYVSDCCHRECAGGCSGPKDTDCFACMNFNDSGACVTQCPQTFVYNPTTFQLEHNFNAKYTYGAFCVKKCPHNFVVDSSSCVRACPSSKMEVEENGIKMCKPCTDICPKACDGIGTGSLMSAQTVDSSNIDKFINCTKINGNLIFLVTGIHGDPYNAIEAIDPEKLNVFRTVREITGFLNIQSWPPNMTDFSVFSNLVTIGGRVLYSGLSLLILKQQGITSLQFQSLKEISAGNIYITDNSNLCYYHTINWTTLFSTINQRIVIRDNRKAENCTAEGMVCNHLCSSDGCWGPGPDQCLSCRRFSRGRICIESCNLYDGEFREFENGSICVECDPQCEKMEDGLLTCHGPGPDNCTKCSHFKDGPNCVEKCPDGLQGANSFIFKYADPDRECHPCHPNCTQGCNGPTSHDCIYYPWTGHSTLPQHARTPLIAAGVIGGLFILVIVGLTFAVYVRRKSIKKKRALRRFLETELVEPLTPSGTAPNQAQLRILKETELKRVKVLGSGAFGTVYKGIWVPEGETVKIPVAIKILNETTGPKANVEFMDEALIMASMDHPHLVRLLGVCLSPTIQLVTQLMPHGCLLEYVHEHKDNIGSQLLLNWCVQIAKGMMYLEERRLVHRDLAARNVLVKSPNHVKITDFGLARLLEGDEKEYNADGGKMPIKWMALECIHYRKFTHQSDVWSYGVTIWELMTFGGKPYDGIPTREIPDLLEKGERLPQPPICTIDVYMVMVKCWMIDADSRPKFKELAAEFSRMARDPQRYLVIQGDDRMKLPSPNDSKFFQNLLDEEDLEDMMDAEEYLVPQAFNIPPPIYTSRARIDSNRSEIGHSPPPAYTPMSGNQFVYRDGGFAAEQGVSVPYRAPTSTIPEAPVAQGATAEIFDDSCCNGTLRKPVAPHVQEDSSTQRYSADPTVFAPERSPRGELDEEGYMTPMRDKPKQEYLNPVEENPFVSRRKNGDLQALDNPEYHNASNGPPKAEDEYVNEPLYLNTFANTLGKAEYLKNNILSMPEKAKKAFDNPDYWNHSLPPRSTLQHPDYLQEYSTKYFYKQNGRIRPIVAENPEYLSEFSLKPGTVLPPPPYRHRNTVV
Experiment [9] shares this target. Particulars: at 10 µM.
Experiment [10] deals with Focal adhesion kinase 1 (Homo sapiens) (UniProt Q05397). Conditions: at 1 µM.
Focal adhesion kinase 1 (Homo sapiens), sequence (Q05397 2-1052 limits assumed): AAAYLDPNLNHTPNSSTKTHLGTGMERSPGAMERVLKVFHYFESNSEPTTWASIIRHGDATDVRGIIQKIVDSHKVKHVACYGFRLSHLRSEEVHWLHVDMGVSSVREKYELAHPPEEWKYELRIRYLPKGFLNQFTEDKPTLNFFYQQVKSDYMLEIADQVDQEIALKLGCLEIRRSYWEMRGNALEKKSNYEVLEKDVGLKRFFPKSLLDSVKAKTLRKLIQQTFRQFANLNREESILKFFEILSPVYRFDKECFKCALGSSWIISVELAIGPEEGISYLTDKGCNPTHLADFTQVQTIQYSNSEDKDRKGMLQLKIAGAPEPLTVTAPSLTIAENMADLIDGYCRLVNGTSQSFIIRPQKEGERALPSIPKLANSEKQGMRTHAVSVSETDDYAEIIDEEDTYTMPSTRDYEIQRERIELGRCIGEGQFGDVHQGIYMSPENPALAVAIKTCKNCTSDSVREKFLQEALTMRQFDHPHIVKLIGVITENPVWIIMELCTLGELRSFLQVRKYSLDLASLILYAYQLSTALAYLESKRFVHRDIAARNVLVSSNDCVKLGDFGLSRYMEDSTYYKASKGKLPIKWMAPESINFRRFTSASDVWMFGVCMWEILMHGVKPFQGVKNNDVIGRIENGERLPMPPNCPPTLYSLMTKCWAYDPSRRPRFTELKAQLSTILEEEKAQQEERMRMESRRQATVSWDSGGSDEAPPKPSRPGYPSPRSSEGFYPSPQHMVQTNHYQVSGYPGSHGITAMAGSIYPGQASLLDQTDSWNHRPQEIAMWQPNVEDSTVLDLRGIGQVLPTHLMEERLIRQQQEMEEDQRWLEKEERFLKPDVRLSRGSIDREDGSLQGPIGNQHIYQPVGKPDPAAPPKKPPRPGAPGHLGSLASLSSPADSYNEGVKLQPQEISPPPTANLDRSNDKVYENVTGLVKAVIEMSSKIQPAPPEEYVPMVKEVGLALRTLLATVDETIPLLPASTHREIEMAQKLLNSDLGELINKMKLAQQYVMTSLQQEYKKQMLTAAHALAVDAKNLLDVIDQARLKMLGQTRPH

As to `CO[C@H]1[C@@H](OC)C[C@H](C)[C@@H](OC)C2=CC(=O)C=C(NC(=O)/C(C)=C/C=C/[C@H](OC)[C@@H](OC(N)=O)/C(C)=C/[C@@H]1C)C2=O`, the residual activity is 103% in [1]; 115% in experiment [2]; 128% in experiment [3]; 111% (inactive) in [4]; 102% in experiment [5]; 94% in experiment [6]. For the same molecule, the residual activity in experiment [7] came to 113%; in experiment [8] it was 92%; in [9], 67%; in experiment [10], 110%.
